Only some compounds are listed: those with a hit (about 27% of all), similar ones and a draw of the others.
EphB4 ephrin blk: EphB4-ephrin-B2 interaction antagonists, primary screen, biochemical, TNYL-RAW peptide probe, fluorescence polarization; Ephrin type-B receptor 4 (Homo sapiens), P54760; EphB4 LBD / TNYL-RAW-Alexa532 peptide; inhibition, % at 7 µM; hit rate 0.15% among 97,000; AID 720, 2007;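 active means inhibition above the screen-wide mean inhibition plus 3 SD, cut at about 15% in these data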;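 further: 0% = DMSO wells and 100% = excess unlabeled TNYL-RAW peptide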
Target sequence (P54760 whole entry, looked up, the tested form may be a part): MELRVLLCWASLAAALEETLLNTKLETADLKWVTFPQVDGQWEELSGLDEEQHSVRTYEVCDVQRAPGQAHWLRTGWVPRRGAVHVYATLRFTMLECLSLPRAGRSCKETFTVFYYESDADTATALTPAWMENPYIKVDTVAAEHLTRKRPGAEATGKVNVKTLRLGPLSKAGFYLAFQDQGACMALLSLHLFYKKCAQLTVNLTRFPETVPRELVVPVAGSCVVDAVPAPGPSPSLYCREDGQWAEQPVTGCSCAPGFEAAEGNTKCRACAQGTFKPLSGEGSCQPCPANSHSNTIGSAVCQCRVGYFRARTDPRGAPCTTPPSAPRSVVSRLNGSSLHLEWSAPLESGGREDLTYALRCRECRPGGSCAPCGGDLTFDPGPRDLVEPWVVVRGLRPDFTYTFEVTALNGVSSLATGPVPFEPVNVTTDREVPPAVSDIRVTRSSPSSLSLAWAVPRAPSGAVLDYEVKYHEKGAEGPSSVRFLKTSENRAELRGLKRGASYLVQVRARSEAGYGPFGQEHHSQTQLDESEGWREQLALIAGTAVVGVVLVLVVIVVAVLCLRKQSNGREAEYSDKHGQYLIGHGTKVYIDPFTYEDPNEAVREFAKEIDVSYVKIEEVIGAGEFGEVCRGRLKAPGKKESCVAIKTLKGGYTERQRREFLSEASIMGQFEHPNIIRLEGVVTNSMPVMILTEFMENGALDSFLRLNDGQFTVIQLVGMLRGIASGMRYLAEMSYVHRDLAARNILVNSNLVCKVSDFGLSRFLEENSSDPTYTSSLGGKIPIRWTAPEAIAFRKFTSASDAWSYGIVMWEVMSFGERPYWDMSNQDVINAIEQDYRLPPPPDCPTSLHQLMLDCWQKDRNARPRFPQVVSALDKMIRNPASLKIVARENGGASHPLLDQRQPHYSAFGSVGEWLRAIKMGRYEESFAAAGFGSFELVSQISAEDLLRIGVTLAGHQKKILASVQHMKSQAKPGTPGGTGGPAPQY
CYP2C9 act: human CYP2C9 activators, primary screen, biochemical, luminescence; Cytochrome P450 2C9 (Homo sapiens), P11712; recombinant CYP2C9, luciferin-H conversion; hits give high values; factor 1 = untreated enzyme, 0 = blocked; activation factor at 5 µM; hit rate 1.4% among 96,000; AID 1024, 2008;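 active means activation factor of 2 or more for CYP2C9 at a 5 µM dose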;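 further: 0 = sulfaphenazole-blocked wells and 1 = vehicle-only wells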
CYP2C19 inhib: blockers of cytochrome P450 2C19 activity – biochemical, luminescence, ADME assay, primary screen. P33261. CYP2C19 Supersomes, luciferin-H EGE luminescence, 30 min. inhibition, % at 5 µM. hit rate 21% among 96,000. AID 778, 2007;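 active means CYP2C19 inhibition above a set limit at 5 µM in the primary screen, cut at about 50% in these data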;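 further: plate controls were negative control wells for no effect and 2.5 mM tranylcypromine positive control for full effect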
CYP2C19 act: human CYP2C19 activators, primary screen, biochemical, luminescence; Cytochrome P450 2C19 (Homo sapiens), P33261; AID 1025, 2008; 96,000 tested, under 10 active; activation factor at 5 µM; recombinant CYP2C19, luciferin-H EGE luminescence; hits give high values; 0 = fully inhibited enzyme, 1 = untreated enzyme;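 active means activation factor of at least 2 at 5 µM in the primary screen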;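 further: 0 = wells with 2.5 mM tranylcypromine and 1 = vehicle-only wells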
CYP2C9 inh: blockers of cytochrome P450 2C9 activity – biochemical, luminescence, ADME assay, primary screen; CYP2C9 Supersomes, luciferin-H conversion; inhibition, % at 5 µM; hit rate 20% among 96,000; AID 777, 2007;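 active means blocking of liver enzyme CYP2C9 beyond about 50% at 5 µM, limit read from the data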
An asterisk follows results filed as active; nt = not tested or not shown.

SMILES	EphB4 ephrin blk	CYP2C9 act	CYP2C19 inhib	CYP2C19 act	CYP2C9 inh
CCOC(=O)CSC1=C(C#N)C(=O)NC(c2ccc(OC)c(OC)c2)S1 (configuration not stated)	-0.8	0.6	9.1	0.9	39.5
COc1ccc(C(c2c[nH]c3ccccc23)c2c[nH]c3ccccc23)cc1O	-3.1	0	94.6*	0.1	100.3*
COc1ccc(CN(C(=O)c2ccc3c(c2)OCCO3)C(C(=O)NC2CCCCC2)c2ccc3ncccc3c2)cc1 (configuration not stated)	-4.0	0.7	62.1*	0.4	26.8
O=C(NCCN1CCCCC1)Nc1ccccc1	-3.0	1	-1.1	1	-0.7
CC(C)NC(=O)c1ccccc1NC(=O)c1ccccc1N(C)S(C)(=O)=O	3.5	0.9	-4.7	1	14.9
CCOc1ccc(N2CC(C(=O)NC(C)C)CC2=O)cc1 (configuration not stated)	1.9	nt	nt	nt	nt
N#Cc1cnc(SCCc2ccccc2)nc1N	-4.7	0.9	49.4	0.5	12.8
COC(=O)c1cn(-c2ccccc2)nc1-c1ccncc1	-0.3	0.8	37.0	0.6	21.9
Cn1c(SCC(=O)N2CCN(c3cccc(Cl)c3)CC2)nnc1-c1ccncc1	-5.4	1	-2.0	1	-1.4
Cc1cc(C(=O)Nc2nnc(C(F)(F)F)s2)no1	2.6	0.5	17.5	0.8	53.9*
Cc1nn(C)c(C(=O)NNC(=S)NCc2ccco2)c1Cl	8.5	nt	nt	nt	nt
CCOC(=O)C1C2C=CC3(CN(CCc4ccccc4)C(=O)C13)O2 (configuration not stated)	0.2	nt	nt	nt	nt
CN(C)CCCNC(=O)c1ccc(Cl)c(S(=O)(=O)N(C)c2ccccc2)c1	7.1	1	96.7*	0	-4.6
COC(=O)C1CSc2[nH]c(=O)sc2C1c1ccc(O)c(OC)c1 (configuration not stated)	4.8	0.9	2.3	1	5.6
Cc1ccc(NC2CC(=O)N(c3ccc(N4CCCCC4)cc3)C2=O)cc1 (configuration not stated)	-5.8	1.1	-18.7	1.2	-7.1
O=C1NCC(O)=C1C=NC12CC3CC(CC(C3)C1)C2	-7.4	1.1	-2.7	1	-9.0
CCCNS(=O)(=O)c1cc(Br)cc2c1N(C(=O)CC)CC2	nt	1.6	36.2	0.6	-57.8
CCOC(=O)CC(C#N)c1cn(C)c2ccccc12 (configuration not stated)	7.5	3.5*	87.8*	0.1	-249.3
CCN1CCN(Cc2nc3c(c(=O)n(C)c(=O)n3C)n2Cc2cccc3ccccc23)CC1	-3.9	0.9	6.5	0.9	7.7
CCC1Oc2ccc(C)cc2N(CC(=O)NCCC2=CCCCC2)C1=O (configuration not stated)	nt	0.7	99.1*	0	25.4
Cc1ccc2cc(C#N)c(N3CCCN(S(=O)(=O)c4ccccc4)CC3)nc2c1C	0.6	nt	nt	nt	nt
CCOC(=O)C1=C(C)N=c2s/c(=C/c3ccccc3)c(=O)n2C1c1ccc(OC)c(OC)c1 (configuration not stated)	-1.4	0.6	37.8	0.6	43.8
Cn1cnnc1SCC(=O)Nc1ccc2nc(SCc3ccccc3F)sc2c1	-1.7	0.4	47.0	0.5	60.0*
C=CCn1cc(/C=N\NC(=O)c2cc3c(ccc4ccccc43)o2)c2ccccc21	-3.4	0.4	17.3	0.8	62.0*
O=C(Cc1ccc(Cl)cc1)NCCCn1ccnc1	4.3	0.1	98.1*	0	87.9*
SMILES	EphB4 ephrin blk	CYP2C9 act	CYP2C19 inhib	CYP2C19 act	CYP2C9 inh
CCOC(=O)c1sc2nc(SCC#N)n(CCCN3CCCC3=O)c(=O)c2c1C	-0.2	0.2	55.3*	0.4	78.9*
O=c1cc(Cn2ccnc2)c2cc3c(cc2o1)CCC3	-2.9	0.5	100.4*	0	47.9
COc1ccc(CNC(=O)CCn2c(=O)oc3ccccc32)cc1	-0.7	1	20.2	0.8	2.3
Cc1cc(C)c2c3c(sc2n1)C1(CCSCC1)C(C#N)=C(N)O3	-5.0	nt	nt	nt	nt
Cc1ccc(NC(=O)CC(O)(C(F)(F)F)C(F)(F)F)c(Br)c1	-5.3	0.1	86.6*	0.1	86.4*
Cc1nn(Cc2c(Cl)cccc2Cl)c(C)c1NC(=O)c1sc2ccccc2c1Cl	-4.8	0.7	34.8	0.7	28.2
COc1ccc(C(=O)/C=C/Nc2ccc([N+](=O)[O-])cc2C)cc1OC	-6.0	1	59.7*	0.4	-0.2
CC(C)(C)c1ccc(OCCNC(=O)c2ncn[nH]2)cc1	-1.0	0.5	75.1*	0.2	53.4*
Cc1nc2c(sc3nc4c(cc32)COC(C)(C)C4)c(=O)o1	7.8	0.3	16.4	0.8	71.6*
COC(=O)c1cc(NS(=O)(=O)c2ccc(OC)c(OC)c2)ccc1Cl	2.7	0.2	100.0*	0	80.4*
CCC(c1nnnn1CCc1ccccc1)N(Cc1ccco1)Cc1cc2c(C)ccc(C)c2[nH]c1=O (configuration not stated)	-0.3	0.1	93.4*	0.1	93.5*
CCn1c(=O)c(C(=O)CN2CCCc3ccccc32)c(N)n(Cc2ccccc2)c1=O	nt	0.1	81.3*	0.2	93.1*
Cn1c(=O)c2c(nc(-n3ccnc3)n2Cc2ccc([N+](=O)[O-])cc2)n(C)c1=O	-2.8	1.1	4.1	1	-7.6
CCOC(=O)C1=C(c2ccccc2)N=C2SCC(=O)N2C1c1ccc(OCC)c(OCC)c1 (configuration not stated)	-4.4	0.8	-0.3	1	17.9
COc1ccc(C2C3=C(CC(C)(C)CC3=O)Nc3cc4c(cc32)OCO4)cc1 (configuration not stated)	-3.7	0.3	32.3	0.7	70.1*
N/C(=N\OC(=O)C(c1ccccc1)c1ccccc1)c1cccnc1	1.4	0.5	19.0	0.8	51.1*
O=C(NCc1ccccc1)C1CCCN(C(=O)Nc2ccccc2)C1 (configuration not stated)	-3.6	0.6	66.6*	0.3	44.3
Cc1ccc(/C=N/N2CCN(Cc3ccc(Cl)cc3)CC2)o1	-2.2	0.4	67.6*	0.3	63.1*
COC(=O)Cc1c(C)nc2nc[nH]n2c1=O	1.7	1.2	4.6	1	-18.1
CCOC(=O)CC(=O)CSC1=C(C#N)C(c2ccccc2OC)CC(=O)N1 (configuration not stated)	-3.3	0.4	62.2*	0.4	62.7*
C=CCc1ccc(OCCOc2ccc(/C=N/n3cnnc3)cc2OCC)c(OC)c1	2.7	0.6	61.3*	0.4	44.3
O=C(Nc1nc(-c2cccc([N+](=O)[O-])c2)cs1)C(c1ccccc1)c1ccccc1	0.1	0.3	10.4	0.9	73.9*
Cc1cccc(OCc2nnc(SCC(=O)N3CCc4ccccc43)n2C)c1	5.8	0.8	16.8	0.8	19.8
COc1cc(-c2c(C#N)c(N)nc(SCc3ccncc3)c2C#N)cc(OC)c1OC	-1.2	0	100.0*	0	100.4*
COCCn1nnnc1C(CC(C)C)N1CCN(c2ccccc2)CC1 (configuration not stated)	3.4	nt	nt	nt	nt
COc1ccc(CCNS(=O)(=O)c2cccc(C)c2)cc1OC	2.2	0.1	97.5*	0	89.0*

Screening results (PubChem BioAssay)
